Source: PubChem BioAssay (National Center for Advancing Translational Sciences (NCATS))
Shown are actives, neighbours in structure and some others; about 21% of the full set was active somewhere.
ELG1 DNA repair – blocks ELG1-dependent DNA repair in HEK293T cells | HEK293T ELG1-luciferase reporter, luminescence, 16 h; DNA damage induced by 5-fluorouridine | Potency, µM (doses to about 46.1 µM), hits mostly inhibitors | 2.3% of 330,000 active; note: nearly all actives have a fitted effect of over 55% in size
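5-Fluorouridine DNA damage + compound/DMSO, 2,000 cells/well, 16 h, 37 °C/5% CO2. ONE-Glo, 30 min RT, luminescence. Readout = decrease in reporter signal.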
DT40 TDP1 CPT – DT40-hTDP1 cell growth loss with CPT; chicken DT40 Tdp1-/-;hTDP1 cells + 20 nM CPT, ATP luminescence, 48 h; AID 686979; 12% of 420,000 active; Potency, µM (series often up to 46.2 µM), hits mostly inhibitors; note: nearly all actives have a fitted effect of over 55% in size
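Chicken DT40 Tdp1-/- cells complemented with human TDP1, 400 cells/well, exposed to compounds plus 20 nM camptothecin for at least 48 h at 37 C; viability read as ATP content by CellTiter-Glo luminescence.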
TDP1 cell noCPT – qHTS for Inhibitors of human tyrosyl-DNA phosphodiesterase 1 (TDP1): qHTS in cells in absence of CPT. Potency, µM (top dose mostly 46.2 µM), actives largely listed as inhibitors. 15% of 420,000 active. DT40 Tdp1-/- hTDP1 cells, no CPT, ATP luminescence, 48 h; note: nearly all actives have a fitted effect of over 55% in size
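Seeded 400 DT40-hTDP1 cells/well (vehicle DMSO, no 20 nM CPT); pinned compounds; ≥48 hr at 37 °C; CellTiter-Glo luminescence as viability measure.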
RORgamma inh – inhibitors of mouse ROR gamma transcriptional activity; P51450; Drosophila S2 Gal4-RORgamma UAS-luciferase reporter, 20 h; Potency, µM (titrated, usually from 53.6 µM), actives largely listed as inhibitors; 5.4% of 310,000 active; AID 2551; note: nearly all actives have a fitted effect of over 60% in size
Target sequence (P51450 whole entry, looked up, the tested form may be a part): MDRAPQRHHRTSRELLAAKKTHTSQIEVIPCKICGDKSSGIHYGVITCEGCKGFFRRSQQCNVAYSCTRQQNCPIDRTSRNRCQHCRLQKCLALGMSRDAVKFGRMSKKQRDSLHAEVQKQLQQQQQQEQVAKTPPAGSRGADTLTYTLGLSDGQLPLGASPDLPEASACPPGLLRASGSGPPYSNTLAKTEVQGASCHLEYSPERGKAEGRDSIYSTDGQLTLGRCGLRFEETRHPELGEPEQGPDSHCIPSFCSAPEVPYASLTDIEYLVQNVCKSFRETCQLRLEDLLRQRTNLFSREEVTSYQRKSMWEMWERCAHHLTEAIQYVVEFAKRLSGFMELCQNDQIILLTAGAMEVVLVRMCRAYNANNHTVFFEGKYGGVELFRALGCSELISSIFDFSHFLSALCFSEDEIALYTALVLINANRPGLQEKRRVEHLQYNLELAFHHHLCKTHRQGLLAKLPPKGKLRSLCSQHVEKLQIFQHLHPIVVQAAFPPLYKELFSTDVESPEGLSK
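Using a luciferase readout, inhibitors were identified by reduced reporter activity in Drosophila cells coexpressing a copper-inducible Gal4–ROR gamma fusion and UAS-driven Photinus luciferase, incubated 20 hr after 700 uM copper sulfate.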
IL-1B inflam inh – inflammasome signaling inhibition, IL-1 beta readout; THP-1 LPS/ATP IL-1B secretion, AlphaLISA, 16 h; hits give low values; activity change, % at 57.5 µM; 4.7% of 360,000 active; AID 743279; in the data active = activity change below about -50%; inconclusive = mostly about -30% to -49%
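Secreted IL-1B measured by AlphaLISA bead assay after 16 h compound exposure of THP-1 cells; compounds (final up to 57.5 uM) added 1 h before LPS (250 ng/mL) and ATP (1.25 mM) stimulation; lower signal means less secretion.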
Gal4-VP16 FLuc – counter-screen for ROR gamma inhibitors: Gal4-VP16 reporter | Drosophila S2 Gal4-VP16 UAS-luciferase, luminescence, 20 h | Potency, µM (series often up to 53.6 µM), actives largely listed as inhibitors | 3.5% of 310,000 active;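 note: Gal4-VP16 expression switched on by copper sulfate through the metallothionein promoter; nearly all actives have a fitted effect of over 50% in size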
Each line names hits and unclear results; the compound was inactive in the other large screens. Unless noted, calls come from the whole dose curve; as a rule, active = well fitted curve in the direction sought with a large enough effect; inconclusive = small, poorly fitted or top-dose-only effect, or another doubt; inactive = no such curve, though single readings can be large; an effect the other way counts as inactive or inconclusive.

c1ccc2c(c1)oc1c(N3CCN(Cc4ccc5c(c4)OCO5)CC3)ncnc12	ELG1 DNA repair inconclusive, DT40 TDP1 CPT 23µM, TDP1 cell noCPT 23µM, Gal4-VP16 FLuc inconclusive
COc1ccc(C2c3ccc(O)cc3Oc3ncn4nc(-c5cccnc5)nc4c32)cc1OC (stereo not given)	ELG1 DNA repair 10µM, DT40 TDP1 CPT inconclusive, TDP1 cell noCPT 12µM
Cc1cccc(C)c1NC(=O)CN(Cc1ccccc1)Cc1ccccc1	DT40 TDP1 CPT inconclusive, TDP1 cell noCPT 21µM (no result: ELG1 DNA repair, RORgamma inh, Gal4-VP16 FLuc)
CCOc1ccc(NC(=O)CC2C(=O)N(c3ccc(OC)cc3)C(=O)N2C2CCCCC2)cc1 (stereo not given)	none (no result: ELG1 DNA repair, RORgamma inh, IL-1B inflam inh, Gal4-VP16 FLuc)
Cc1cc(C)c(S(=O)(=O)Nc2ccc(O)c(Sc3ncn[nH]3)c2)cc1C	TDP1 cell noCPT inconclusive
Fc1ccc(C2CC(c3ccco3)n3ncnc3N2)cc1 (stereo not given)	none
COc1ccc([C@H]2CC(=O)C=C(c3cc(C)ccc3OC)C2)cc1	DT40 TDP1 CPT 4.1µM, TDP1 cell noCPT 6.5µM (no result: RORgamma inh, Gal4-VP16 FLuc)
COc1ccccc1/C=N/NC(=O)NC12CC3CC(CC(C3)C1)C2	TDP1 cell noCPT inconclusive
Oc1ccc(/C=N/n2c3ccccc3c3ccccc32)cc1	DT40 TDP1 CPT inconclusive, TDP1 cell noCPT 16µM
Cc1ccc(S(=O)(=O)c2cn(CC(=O)Nc3ccc4c(c3)OCO4)c3ccccc3c2=O)cc1	TDP1 cell noCPT inconclusive (no result: ELG1 DNA repair, RORgamma inh, IL-1B inflam inh, Gal4-VP16 FLuc)
Cc1nc2ccccc2c(=O)n1NC(=O)/C=C/c1ccccc1Cl	DT40 TDP1 CPT inconclusive, TDP1 cell noCPT inconclusive
COc1ccc(-c2cc3nc(-c4ccc(C)cc4)cc(C(F)(F)F)n3n2)cc1	none (no result: ELG1 DNA repair, RORgamma inh, IL-1B inflam inh, Gal4-VP16 FLuc)
Cc1c(-c2ccccn2)c(=O)[nH]n1-c1ccc(F)cc1	ELG1 DNA repair inconclusive, RORgamma inh 6.3µM, Gal4-VP16 FLuc inconclusive
O=C1CC(SC(=Nc2ccccc2)Nc2ccccc2)C(=O)N1c1ccc(Cl)c(Cl)c1 (stereo not given)	DT40 TDP1 CPT inconclusive, TDP1 cell noCPT 18µM, RORgamma inh inconclusive, IL-1B inflam inh inconclusive
CN(C)c1ccc(NC(=O)C2CCCN(S(=O)(=O)c3ccccc3)C2)cc1 (stereo not given)	ELG1 DNA repair inconclusive, DT40 TDP1 CPT 14.6µM, TDP1 cell noCPT 23.1µM, RORgamma inh inconclusive
COc1ccccc1NC(=S)N(Cc1ccco1)Cc1cc2cc(C)c(C)cc2[nH]c1=O	ELG1 DNA repair inconclusive, DT40 TDP1 CPT 4.1µM, TDP1 cell noCPT 5.2µM, IL-1B inflam inh -54, Gal4-VP16 FLuc inconclusive
COC(=O)C1=C(C)NC(=O)NC1c1ccsc1 (stereo not given)	none
Cc1cc(C)nc(SCc2nnc(SCC(=O)Nc3nc(-c4ccccc4)cs3)n2C)n1	ELG1 DNA repair inconclusive, DT40 TDP1 CPT inconclusive, TDP1 cell noCPT 26µM
O=c1[nH]c(CN(CCc2ccccc2)S(=O)(=O)c2ccc(Cl)cc2)nc2ccccc12	ELG1 DNA repair inconclusive, TDP1 cell noCPT inconclusive, RORgamma inh 4.5µM, Gal4-VP16 FLuc 6.3µM
COC(=O)[C@@H]1C[C@H]2CC[C@H](O)C[C@H]2N1Cc1ccc(N2CCOCC2)cc1	none (no result: ELG1 DNA repair, DT40 TDP1 CPT, TDP1 cell noCPT, IL-1B inflam inh)
O=C(NC(Cc1ccccc1)C(=O)O)/C(=C/c1ccc([N+](=O)[O-])cc1)NC(=O)c1ccccc1Br (stereo not given)	none
O=C(C[N+]1(CCO)CCOCC1)c1cccc2ccccc12	none (no result: ELG1 DNA repair, RORgamma inh, IL-1B inflam inh, Gal4-VP16 FLuc)
Cc1ccc(-c2nc3c(Cl)cc(C(F)(F)F)cn3c2Cc2ccsc2)cc1	DT40 TDP1 CPT inconclusive, TDP1 cell noCPT inconclusive (no result: ELG1 DNA repair, RORgamma inh, Gal4-VP16 FLuc)
COc1cc(C(=O)OCC(=O)Nc2c(F)c(F)c(F)c(F)c2F)cc(OC)c1OC	ELG1 DNA repair 26µM
Cc1ccccc1C1(CC(=O)N2CCOCC2)CC(=O)N(Cc2cccnc2)C1=O (stereo not given)	none (no result: ELG1 DNA repair, RORgamma inh, IL-1B inflam inh, Gal4-VP16 FLuc)
